Assay results: PubChem BioAssay (Tox21)
Results filed as inconclusive are left out. Activity calls are given as the source filed them. Unless noted, calls follow the shape of the full dose curve.

Key:
[1] = Nuclear factor erythroid 2-related factor 2/antioxidant responsive element (Nrf2/ARE) small molecule agonists: qHTS cell viability counter screen in human keratinocytes (AID 1919968; active = well fitted curve in the direction sought with a large enough effect in the repeat runs; an effect the other way counts as inactive or inconclusive; also: nearly all actives have a fitted effect of over 55% in size)
Procedure, shortened: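 Seed 1,500 KeratinoSens cells per well, then incubate 5 h at 37 C/5% CO2. Add compounds in DMSO and incubate 23 h. Add CellTiter-Fluor, wait 1 h and read fluorescence.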

[2] = target: Gonadotropin-releasing hormone receptor (Homo sapiens) (UniProt P30968); assay: Human gonadotropin-releasing hormone receptor (GnRHR) small molecule agonists, calcium flux assay in GnRHR-HEK293 cells (AID 1920063); also: nearly all actives have a fitted effect of over 35% in size
Gonadotropin-releasing hormone receptor (Homo sapiens), sequence (P30968 whole entry, looked up): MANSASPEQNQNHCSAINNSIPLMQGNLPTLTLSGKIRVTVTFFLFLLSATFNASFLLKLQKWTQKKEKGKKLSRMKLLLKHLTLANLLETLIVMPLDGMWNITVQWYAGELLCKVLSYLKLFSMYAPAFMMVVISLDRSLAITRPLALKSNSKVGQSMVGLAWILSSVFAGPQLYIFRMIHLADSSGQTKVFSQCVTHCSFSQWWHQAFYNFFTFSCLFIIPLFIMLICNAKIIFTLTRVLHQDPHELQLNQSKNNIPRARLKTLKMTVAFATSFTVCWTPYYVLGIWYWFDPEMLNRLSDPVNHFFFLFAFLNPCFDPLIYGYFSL
Procedure, shortened: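 Cells: HEK293 stably expressing human GnRHR. Steps: overnight (18 h) culture, 1 h calcium dye loading at 37 C, compound addition, kinetic fluorescence read at 480/540 nm. Each compound tested at 15 concentrations in triplicate.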

[3] = target: KiSS-1 receptor (Homo sapiens) (UniProt Q969F8); assay: Human kisspeptin (KISS1R) small molecule agonists, calcium flux assay in KISS1R-HEK293 cells (AID 1920064; active = well fitted curve in the direction sought with a large enough effect in the repeat runs; an effect the other way counts as inactive or inconclusive)
KiSS-1 receptor (Homo sapiens), sequence (Q969F8 whole entry, looked up): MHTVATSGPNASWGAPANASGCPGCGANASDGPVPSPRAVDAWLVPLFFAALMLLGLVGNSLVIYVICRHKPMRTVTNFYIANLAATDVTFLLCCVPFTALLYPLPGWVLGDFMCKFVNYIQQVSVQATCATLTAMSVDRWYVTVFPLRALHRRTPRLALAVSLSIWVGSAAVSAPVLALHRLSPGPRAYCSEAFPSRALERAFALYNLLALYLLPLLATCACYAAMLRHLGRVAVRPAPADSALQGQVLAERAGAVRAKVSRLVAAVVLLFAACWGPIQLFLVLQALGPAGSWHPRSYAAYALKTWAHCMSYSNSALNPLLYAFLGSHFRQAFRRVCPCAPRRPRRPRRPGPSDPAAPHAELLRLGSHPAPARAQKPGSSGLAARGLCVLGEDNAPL
Procedure, shortened: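 Cells plated and incubated 18 h; dye added, 1 h at 37 C; compounds in DMSO pinned in; signal read at 480/540 nm every second for 3 min. Each compound tested at 15 concentrations in triplicate.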

[4] = G protein-coupled receptor (GPCR) small molecule agonists, calcium flux assay: HEK293 wild type cell line counter screen (AID 1920065)
Procedure, shortened: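 Counter-screen of the Tox21 10K library for non-specific calcium release: dye-loaded cells received compounds in DMSO and were monitored by kinetic fluorescence (480/540 nm, 3 min). Fifteen concentrations, run in triplicate.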

[5] = p53 small molecule agonists, cell-based qHTS assay with human liver microsomes (AID 1963577);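 also: p53 response element beta-lactamase reporter cells with liver microsomes plus NADPH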
Procedure, shortened: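 HLM-supplemented p53RE-bla reporter assay: 16 h compound exposure at 37 C, microsomes and NADPH each 0.5 mg/mL final, read by fluorescence intensity.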

[6] = p53 small molecule agonists, cell-based qHTS assay with rat liver microsomes (AID 1963578)
Procedure, shortened: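 Quantitative HTS of the Tox21 10K library: p53RE-bla cells, rat liver microsomes plus NADPH at 0.5 mg/mL final each, 16 h at 37 C, beta-lactamase fluorescence detection.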

[7] = p53 small molecule agonists, cell-based qHTS assay with human liver microsomes: qHTS cell viability counter screen (AID 1963579); also: nearly all actives have a fitted effect of over 45% in size
Procedure, shortened: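 Viability of p53RE-bla cells is measured as CellTiter-Glo luminescence following a 16 h, 37 C incubation with compound, liver microsomes from human donors and NADPH.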

[8] = p53 small molecule agonists, cell-based qHTS assay with rat liver microsomes: qHTS cell viability counter screen (AID 1963580); also: nearly all actives have a fitted effect of over 45% in size
Procedure, shortened: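 p53RE-bla HCT-116 cells were exposed 16 h at 37 C to compounds with rat liver microsomes (0.5 mg/mL) and NADPH (0.5 mg/mL). Viability was measured in the same wells as ATP content by CellTiter-Glo luminescence.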

[9] = p53 small molecule agonists, cell-based qHTS assay: qHTS cell viability counter screen (AID 1963581); also: nearly all actives have a fitted effect of over 45% in size
Procedure, shortened: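 Cells: HCT-116 with p53 response element-driven beta-lactamase. Treatment: 16 h, 37 C, compounds in DMSO. Read: CellTiter-Glo luminescence after 30 min RT.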

[10] = target: 5-hydroxytryptamine receptor 2A (Homo sapiens) (UniProt P28223); assay: 5-hydroxytryptamine receptor 2A (HTR2A) small molecule antagonists, cell-based qHTS assay (AID 1963586); also: nearly all actives have a fitted effect of over 45% in size
5-hydroxytryptamine receptor 2A (Homo sapiens), sequence (P28223 whole entry, looked up): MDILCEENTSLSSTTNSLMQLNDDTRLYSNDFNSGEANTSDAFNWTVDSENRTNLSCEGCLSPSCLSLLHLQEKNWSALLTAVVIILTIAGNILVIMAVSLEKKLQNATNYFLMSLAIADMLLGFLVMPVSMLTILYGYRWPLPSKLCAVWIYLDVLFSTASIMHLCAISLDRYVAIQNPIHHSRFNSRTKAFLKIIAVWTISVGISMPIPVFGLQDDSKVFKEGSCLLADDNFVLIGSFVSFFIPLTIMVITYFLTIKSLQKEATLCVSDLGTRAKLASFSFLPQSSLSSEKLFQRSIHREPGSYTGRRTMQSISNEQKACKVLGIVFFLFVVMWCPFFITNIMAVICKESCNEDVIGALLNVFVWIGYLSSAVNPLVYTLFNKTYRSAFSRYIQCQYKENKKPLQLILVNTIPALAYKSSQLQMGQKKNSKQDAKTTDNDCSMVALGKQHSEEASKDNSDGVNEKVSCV
Procedure, shortened: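 Antagonist-mode intracellular calcium assay: DOI (4 nM) added after 5 min compound pre-incubation at room temperature to dye-loaded HTR2A-CHO cells. Fluorescence followed for 3 min, sampled every second.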

[11] = target: 5-hydroxytryptamine receptor 2A (Homo sapiens) (UniProt P28223); assay: 5-hydroxytryptamine receptor 2A (HTR2A) small molecule agonists, cell-based qHTS assay (AID 1963587); also: nearly all actives have a fitted effect of over 30% in size
Procedure, shortened: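 CHO cells stably expressing human HTR2A, plated 18 h, loaded with calcium dye 1 h at 37 C. Agonist mode: compounds added and intracellular calcium fluorescence recorded kinetically for 2 min at 1 sec intervals.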

[12] = target: Muscarinic acetylcholine receptor M1 (Homo sapiens) (UniProt P11229); assay: Cholinergic receptor muscarinic 1 (CHRM1) small molecule antagonists, cell-based qHTS assay (AID 1963588); also: nearly all actives have a fitted effect of over 40% in size
Muscarinic acetylcholine receptor M1 (Homo sapiens), sequence (P11229 whole entry, looked up): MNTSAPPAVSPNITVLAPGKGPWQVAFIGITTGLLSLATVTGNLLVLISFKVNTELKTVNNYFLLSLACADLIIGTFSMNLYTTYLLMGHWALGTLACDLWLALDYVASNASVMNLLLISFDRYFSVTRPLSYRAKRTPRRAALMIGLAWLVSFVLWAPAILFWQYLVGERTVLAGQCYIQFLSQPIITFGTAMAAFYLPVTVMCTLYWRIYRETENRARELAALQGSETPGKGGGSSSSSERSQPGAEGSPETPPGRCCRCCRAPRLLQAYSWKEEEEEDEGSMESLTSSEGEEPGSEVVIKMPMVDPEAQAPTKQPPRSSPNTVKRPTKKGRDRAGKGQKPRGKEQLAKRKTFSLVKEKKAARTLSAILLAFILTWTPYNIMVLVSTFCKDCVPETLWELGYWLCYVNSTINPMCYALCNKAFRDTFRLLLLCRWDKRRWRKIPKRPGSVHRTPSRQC
Procedure, shortened: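 CHRM1-CHO calcium-flux assay, antagonist mode. Cells were seeded 18 h, dye-loaded 1 h at 37 C and given compound for 5 min at RT, then acetylcholine was added at 50nM. FDSS fluorescence was read 3 min; 15 concentrations, three runs.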

[13] = target: Muscarinic acetylcholine receptor M1 (Homo sapiens) (UniProt P11229); assay: Cholinergic receptor muscarinic 1 (CHRM1) small molecule agonists, cell-based qHTS assay (AID 1963589); also: nearly all actives have a fitted effect of over 35% in size
Procedure, shortened: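 Agonist-mode qHTS in CHO cells stably carrying human muscarinic M1. Intracellular calcium is tracked by fluorescence every second after compound transfer; each compound runs at 15 concentrations in three independent runs.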

[14] = cAMP Responsive Elements (CRE) small molecule antagonists, cell-based qHTS assay (AID 1963591; active = well fitted inhibition curve with a large enough effect in the signal ratio in the repeat runs, not every such curve was filed as active; the % refers to the signal ratio)
Procedure, shortened: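 Antagonist mode: test compounds are co-incubated with the adenylyl cyclase activator NKH477 (0.25 uM final) on CRE-bla HEK293T cells for 3 h at 37 °C, followed by LiveBLAzer substrate loading.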

[15] = target: D(2) dopamine receptor (Homo sapiens) (UniProt P14416); assay: Dopamine D2 receptor (DRD2) small molecule agonists, cell-based qHTS assay (AID 1963594); also: nearly all actives have a fitted effect of over 35% in size
D(2) dopamine receptor (Homo sapiens), sequence (P14416 whole entry, looked up): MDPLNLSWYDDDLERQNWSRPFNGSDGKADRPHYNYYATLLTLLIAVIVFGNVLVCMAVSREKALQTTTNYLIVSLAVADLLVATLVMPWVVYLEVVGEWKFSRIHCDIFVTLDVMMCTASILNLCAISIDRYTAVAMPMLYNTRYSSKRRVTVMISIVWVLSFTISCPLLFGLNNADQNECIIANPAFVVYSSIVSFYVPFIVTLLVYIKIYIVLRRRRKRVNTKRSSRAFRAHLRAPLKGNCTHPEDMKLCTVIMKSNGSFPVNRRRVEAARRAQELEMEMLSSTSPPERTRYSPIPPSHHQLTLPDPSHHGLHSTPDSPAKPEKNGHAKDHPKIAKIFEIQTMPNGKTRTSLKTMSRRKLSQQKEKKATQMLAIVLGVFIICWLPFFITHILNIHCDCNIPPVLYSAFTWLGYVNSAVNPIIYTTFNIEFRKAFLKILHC
Procedure, shortened: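 HEK293 cells stably expressing human DRD2, pre-treated with PDE inhibitor Ro20-1724 (0.1 mM final) and compound 10 min at room temperature, then stimulated with NKH477 (200nM […]) for 30 min. cAMP read by HTRF (665/620 nm).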

[16] = target: D(2) dopamine receptor (Homo sapiens) (UniProt P14416); assay: Dopamine D2 receptor (DRD2) small molecule antagonists, cell-based qHTS assay (AID 1963595; active = well fitted inhibition curve with a large enough effect in the signal ratio in the repeat runs, with a control signal flat; the % refers to the signal ratio)
Procedure, shortened: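 DRD2-HEK293; 0.1 mM Ro20-1724; cpd 10 min RT; NKH477 200 nM + quinpirole 12 nM, 30 min RT; HTRF cAMP (cAMP-d2/anti-cAMP cryptate), 665/620 nm ratio after 1 h.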

[17] = p53 small molecule agonists, cell-based qHTS assay (AID 1963582; active = well fitted activation curve with a large enough effect in the signal ratio in the repeat runs, not every such curve was filed as active; the % refers to the signal ratio)
Procedure, shortened: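 Quantitative HTS in p53RE-bla cells: after a 5 h settling period, compounds delivered in DMSO were left on cells for 16 h at 37 C, and reporter induction was measured as fluorescence following 2 h substrate loading.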

[18] = cAMP Responsive Elements (CRE) small molecule agonists, cell-based qHTS assay (AID 1963590)
Procedure, shortened: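 Agonist mode qHTS in CRE-bla HEK 293T cells: compounds dosed from DMSO for 3 h at 37 C/5% CO2, followed by LiveBLAzer B/G FRET substrate for 2 h at room temperature.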

[19] = target: Beta-2 adrenergic receptor (Homo sapiens) (UniProt P07550); assay: Adrenergic beta2 receptor (ADRB2) small molecule antagonists, cell-based qHTS assay (AID 1963592); also: series mostly up to about 92 µM; nearly all actives have a fitted effect of over 50% in size
Beta-2 adrenergic receptor (Homo sapiens), sequence (P07550 whole entry, looked up): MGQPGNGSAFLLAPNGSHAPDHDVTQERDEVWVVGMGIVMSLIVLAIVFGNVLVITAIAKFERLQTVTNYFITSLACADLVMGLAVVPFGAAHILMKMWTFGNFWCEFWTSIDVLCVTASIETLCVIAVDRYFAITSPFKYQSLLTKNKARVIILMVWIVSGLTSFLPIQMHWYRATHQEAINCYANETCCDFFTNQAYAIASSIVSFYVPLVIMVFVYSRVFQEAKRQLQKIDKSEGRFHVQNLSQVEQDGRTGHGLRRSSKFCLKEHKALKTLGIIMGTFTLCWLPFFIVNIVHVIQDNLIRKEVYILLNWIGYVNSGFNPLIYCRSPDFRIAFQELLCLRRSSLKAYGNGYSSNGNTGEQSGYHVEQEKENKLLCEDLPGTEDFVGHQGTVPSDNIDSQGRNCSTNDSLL
Procedure, shortened: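 Cells (CHO, stable ADRB2 overexpression) incubated 18-20hr at 37C; compounds added from DMSO; agonist mix (1nM isoproterenol, 100uM IBMX, 25uM Ro-20-1724) added; 0.5hr RT; d2-cAMP and anti-cAMP-cryptate added; 1hr RT; 665/615 nm read.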

[20] = target: Beta-2 adrenergic receptor (Homo sapiens) (UniProt P07550); assay: Adrenergic beta2 receptor (ADRB2) small molecule agonists, cell-based qHTS assay (AID 1963593);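 also: CHO cells stably overexpressing human ADRB2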
Procedure, shortened: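 CHO cells stably over-expressing ADRB2 were plated overnight at 37C, then dosed with compounds plus a stimulation mix containing 100uM IBMX and 25uM Ro-20-1724 for 0.5hr at room temperature. cAMP was measured by HTRF competition, 1hr.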

Measured: Potency

Brc1c2ccccc2cc2ccccc12
inactive: [1] | [2] | [3] | [4] | [5] | [6] | [7] | [8] | [9] | [10] | [11] | [12] | [13] | [14] | [15] | [16]

O=c1[nH]cccc1O
inactive: [1] | [2] | [3] | [4] | [5] | [6] | [7] | [8] | [17] | [10] | [11] | [12] | [13] | [18] | [14] | [19] | [15] | [16]

CSc1cnc(C)cn1
inactive: [1] | [2] | [3] | [4] | [5] | [6] | [7] | [8] | [17] | [10] | [11] | [13] | [18] | [14] | [19] | [16]

CCCCCCCCOc1ccccc1C(=O)Nc1ccc(C(=O)OCC[N+](C)(CC)CC)cc1
inactive: [1] | [2] | [3] | [4] | [5] | [6] | [7] | [8] | [9] | [13] | [15]

CCC(Cc1ccccc1)(C(=O)c1ccc(N2CCOCC2)cc1)N(C)C (stereo not given)
inactive: [1] | [2] | [3] | [4] | [5] | [6] | [7] | [8] | [17] | [10] | [11] | [13] | [19] | [20] | [15]

CCCCCCC(CCCCCCCCCCC(=O)OCC(COC(C)=O)OC(C)=O)OC(C)=O (stereo not given)
inactive: [1] | [2] | [3] | [4] | [5] | [6] | [8] | [9] | [17] | [10] | [11] | [12] | [13] | [18] | [14] | [19] | [20] | [15] | [16]

Cc1cccc2sc(N)nc12
inactive: [1] | [2] | [3] | [4] | [5] | [6] | [7] | [8] | [17] | [10] | [11] | [13] | [18] | [14] | [19] | [20] | [15] | [16]

C=C(C)C(=O)OC1CC(C)CC(C)(C)C1 (stereo not given)
inactive: [1] | [2] | [3] | [4] | [5] | [6] | [8] | [9] | [17] | [10] | [11] | [12] | [13] | [18] | [14] | [19] | [15] | [16]

Cc1ccc(S(=O)(=O)NC(=O)NN2CC3CCCC3C2)cc1 (stereo not given)
inactive: [1] | [2] | [3] | [4] | [5] | [6] | [8] | [17] | [18] | [14] | [19] | [20] | [15] | [16]

CC(C)(O)c1ccc(CNC(=O)c2cccnc2Oc2ccc3nonc3c2)cc1
inactive: [1] | [2] | [3] | [4] | [5] | [6] | [8] | [9] | [17] | [10] | [11] | [12] | [13] | [19] | [16]

CC1COc2c(N3CCN(C)CC3)c(F)cc3c(=O)c(C(=O)O)cn1c23 (stereo not given)
inactive: [1] | [2] | [3] | [4] | [5] | [6] | [7] | [8] | [9] | [17] | [14] | [16]

CC/C=C\CCOC(C)=O
inactive: [1] | [2] | [3] | [4] | [5] | [6] | [7] | [9] | [17] | [10] | [11] | [12] | [13] | [18] | [14] | [19] | [15] | [16]

Cc1[nH]cnc1CN1CCc2c(c3ccccc3n2C)C1=O
inactive: [1] | [2] | [3] | [4] | [5] | [6] | [7] | [8] | [9] | [17] | [18] | [14] | [20] | [15] | [16]

O=C(O)c1c(Cl)cccc1Cl
inactive: [1] | [2] | [3] | [4] | [5] | [6] | [7] | [9] | [17] | [10] | [11] | [12] | [13] | [19] | [15]
